In PubChem BioAssay (EPA / NIEHS):
Values joined by “and” are separate entries in the source; they are usually repeats but may differ in a detail not shown here. Identical values can stand only once. Active and inactive are the calls of the source. Rule for the calls: active = hit-call score of the fitted dose curve at least 0.9, where 1 is the maximum; inactive = score below 0.9.

The molecules below were run on C-C motif chemokine 2 (Homo sapiens) (UniProt P13500) (assay: BSK_KF3CT_MCP1: BioMAP Diversity Plus: KF3CT Assay for Monocyte Chemoattractant Protein 1 (MCP1/CCL2) Biomarker Activity (AID 2283073)). Conditions: primary human keratinocytes with fibroblasts; actives raise or lower the signal.
Experimental: BSK_KF3CT is a cell-based, multiplexed-readout assay that uses keratinocytes and foreskin fibroblasts, a human skin primary cell co-culture, with measurements taken at 24 hours after chemical dosing in a 96-well plate.BSK_KF3CT_MCP1 is an assay component measured in the BSK_KF3CT assay. It measures MCP-1 antibody related to regulation of gene expression using ELISA technology.Data from the assay component BSK_KF3CT_MCP1 was analyzed into 1 assay endpoint. This assay endpoint, BSK_KF3CT_MCP1, was analyzed with bidirectional fitting relative to DMSO as the negative control and baseline of activity. Using a type of binding reporter, gain or loss-of-signal activity can be used to understand changes in the signaling as they relate to the gene CCL2. Furthermore, this assay endpoint can be referred to as a primary readout, because this assay has produced multiple assay endpoints where this one serves a signaling function. To generalize the intended target to other relatable targets, this assay endpoint is annotated to the cytokine intended target family, where the subfamily is chemotactic factor.
The levels of cell surface (or secreted, indicated by the prefix "s") biomarker endpoints were measured by ELISA. Overt cytotoxicity to cells in confluent adherent cultures (all systems other than the BT system) was assessed by measuring total protein levels using sulforhodamine B (SRB) staining in parallel cultures at the time of biomarker measurements, indicated as SRB endpoints. For proliferation assays for adherent cell types, individual cell types are cultured at sub-confluence and relative cell numbers quantified by SRB staining at time points optimized for each system (48 h: 3C and CASM3C systems; 72 h: BT and HDF3CGF systems; 96 h: SAg system). SRB was performed by staining cells with 0.1% SRB after fixation with 10% TCA and reading wells at 560 nm.Viability and proliferation of PBMC (T cells) was quantified by Alamar Blue reduction for the SAg and BT systems. For PBMC viability (referred to as PBMC Cytotoxicity within the assay endpoint names), cells were plated (75,000/well in a 96-well plate) and then chemical samples added for 1 h before addition of activators, SEB and TSST-1 (20 ng/mL final concentration each). Cells were incubated for 90 h. Then, Alamar Blue (20 uL/well) (Invitrogen, Cat DAL1100) was added for 6 h, and the plates were read with a fluorescence microplate reader at 546/580 nm (excitation/emission). For PBMC proliferation, cells were plated and activated as above but incubated for only 16 h prior to addition of Alamar Blue. Plates were read after 6 h.

Question: With `CCCCC(CC)COC(=O)C=Cc1ccc(OC)cc1` (configuration not stated) as the molecule, how does the outcome read?
Answer: inactive

Question: Which outcome does the source give for `CN(C)Cc1cc(C(C)(C)C)c(O)c(C(C)(C)C)c1` here?
Answer: inactive

Question: For `OC(C(F)(F)F)(C(F)(F)F)C(O)(C(F)(F)F)C(F)(F)F`, which AC50 is on record?
Answer: 7.89 µM (active) and 7.97 µM (active)

Question: For `CC[N+](CC)(CC(=O)Nc1c(C)cccc1C)Cc1ccccc1`, which outcome is on record?
Answer: inactive

Question: With `CCC(C)=NO` as the molecule, how does the outcome read?
Answer: inactive

Question: `CN(C)c1ccc(C(c2ccccc2)c2ccc(N(C)C)cc2)cc1` was tested. Which outcome did it give?
Answer: inactive

Question: How did the outcome turn out when `Cc1c(C(N)=O)cc([N+](=O)[O-])cc1[N+](=O)[O-]` was run?
Answer: inactive

Question: Which AC50 does the source give for `O=[N+]([O-])c1cc(S(=O)(=O)Nc2ccccc2)ccc1Nc1ccccc1` here?
Answer: 25.3 µM (active) and 23.6 µM (active)

Question: For `CN(C)CCC(c1ccc(Cl)cc1)c1ccccn1` (configuration not stated), which outcome is on record?
Answer: inactive

Question: `Cc1cc(-n2nc3ccc(Cl)cc3n2)c(O)c(C(C)(C)C)c1` was tested. Which outcome did it give?
Answer: inactive

Question: With `CC(C)CC(=O)CC(C)CC(C)C` (configuration not stated) as the molecule, how does the AC50 read?
Answer: 37.1 µM (active)

Question: How did the AC50 turn out when `CCCCCCCCCCC1CO1` (configuration not stated) was run?
Answer: 20 µM (active)

Question: With `COc1ccccc1Oc1c(NS(=O)(=O)c2ccc(C(C)(C)C)cc2)nc(-c2ncccn2)nc1OCCO` as the molecule, how does the outcome read?
Answer: inactive

Question: Which outcome does the source give for `Cc1cccnc1` here?
Answer: inactive

Question: How did the outcome turn out when `Sc1nc2ccccc2s1` was run?
Answer: inactive

Question: For `COc1ccc(C(=O)c2ccccc2O)c(O)c1`, which outcome is on record?
Answer: inactive

Question: Which outcome does the source give for `CCCCCCC(O)CCCCCCCCCCC(=O)OC` (configuration not stated) here?
Answer: inactive

Question: `COC(=O)/C=C\C(=O)OC` was tested. Which outcome did it give?
Answer: inactive

Question: How did the outcome turn out when `CC[N+](CC)(CC(=O)Nc1c(C)cccc1C)Cc1ccccc1` (tested in a mixture with another compound) was run?
Answer: inactive

Question: Which outcome does the source give for `C1CN(CCOCCN2CCOCC2)CCO1` here?
Answer: inactive

Question: For `CCC[Si](OC(C)=O)(OC(C)=O)OC(C)=O`, which outcome is on record?
Answer: inactive

Question: With `Oc1cccc2ccccc12` as the molecule, how does the outcome read?
Answer: inactive

Question: With `CCCCCCCCCCCCCCCCCC[N+](C)(C)C` as the molecule, how does the AC50 read?
Answer: 3.36 µM (active)

Question: `CCCCCCCCCC/C=C/C1CC(=O)OC1=O` (configuration not stated) was tested. Which outcome did it give?
Answer: inactive

Question: For `COc1cc(CNC(=O)CCCC/C=C/C(C)C)ccc1O`, which outcome is on record?
Answer: inactive

Question: With `O=C(C(=O)c1ccccc1)c1ccccc1` as the molecule, how does the outcome read?
Answer: inactive

Question: Which outcome does the source give for `CC(C)C1OCCN1CCOC(=O)NCCCCCCNC(=O)OCCN1CCOC1C(C)C` (configuration not stated) here?
Answer: inactive
